Source: PubChem BioAssay (several laboratories)
This is a sample that favours compounds with a hit; in the whole collection about 3.3% have one here.
697 NFkB inh: inhibitors of PMA/ionomycin-induced NF-kB reporter, 697 cells, primary screen, B-cell NF-kB inhibitor project, cell-based, luminescence, uHTS; 697 B-cell NF-kB luciferase reporter, 16 h; inhibition, % at 4 µM; 0.33% of 330,000 active; AID 435022, 2010; in the data active = inhibition above about 35%
Jurkat NFkB inh: inhibitors of induced NF-kB luciferase reporter, primary screen, TCR NF-kB activation inhibitor project, cell-based, luminescence, uHTS; Jurkat, PMA/ionomycin-induced NF-kB luciferase reporter; 0.53% of 330,000 active; inhibition, % at 4 µM; AID 435003, 2010; in the data active = inhibition above about 50%
Gli-Sufu antag: Gli-Sufu pathway antagonists, primary screen, luciferase luminescence, Sufu-KO-LIGHT cells, uHTS; Sufu-KO-LIGHT fibroblasts, Gli luciferase reporter luminescence; inhibition, % at 5 µM; 0.74% of 340,000 active;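 active = inhibition above about 55%, limit read from the data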;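 also: 0% = DMSO-treated cells and 100% = wells with medium but no cells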
SMARCA2 act: SMARCA2 (BRM) function activators, primary screen, cell-based, luminescence, high throughput; MG213 cells, MMTV-luciferase reporter, dexamethasone, overnight; activation, % at 9.1 µM; 1% of 370,000 active; AID 652017, 2013; in the data active = activation above about 7.8%;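 also: 0% = vehicle wells and 100% = reference activator wells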
esBAF inh: Bmi1 luciferase reporter increase in mESCs, primary screen, esBAF inhibitor project, mouse ES cells, Bmi1 luciferase knock-in, single point. 24 h; 100% = twice the neutral-well signal. reporter increase, % at 12.5 µM. 2% of 350,000 active. AID 602393, 2012; in the data active = activation above about 40%; inconclusive = no clear call, values can overlap the other calls;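 also: 0% = median of the plate's neutral control wells and 100% = double that signal; a rise in the Bmi1 reporter signal indicates esBAF inhibition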
SMARCA2 act conf: SMARCA2 (BRM) function activators, confirmation, cell-based, luminescence, triplicate; shares compounds with SMARCA2 act; activation, % at 9.1 µM; MG213 cells, MMTV-luciferase with dexamethasone, overnight; MG213 cells expressing E1A, Rb sequestered; DMSO wells 0%, reference activator 100%; 30% of 3,500 active;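 active = activation above its plate's cutoff, the mean activation of tested wells plus 3 SD, cut at about 7.9% in these data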
VP16 Luc act: GAL4-VP16 luciferase reporter activation, counter-screen for SMARCA2 (BRM) activator project, cell-based, pG5luc, luminescence, high throughput; shares compounds with SMARCA2 act; HEK293 GAL4-VP16 pG5luc reporter; scaled: DMSO wells 0%, SAHA wells 100%; activation, % at 9.1 µM; 41% of 3,500 active; AID 686939, 2013;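 active = activation above the solvent-only control well mean plus 3 SD, averaged across control plates, cut at about 5.2% in these data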
* marks the source's active call; other numbers are inactive results.

`O=C1c2ccccc2S(=O)(=O)N1CC1CC(c2ccccc2Cl)=NO1` (configuration not stated) gave 697 NFkB inh -108, Jurkat NFkB inh -2, Gli-Sufu antag -101, SMARCA2 act 1 and esBAF inh 14.
For CCOC(=O)c1cnc(-c2ccccc2O)nc1Cl the results were 697 NFkB inh -10, Jurkat NFkB inh -9, Gli-Sufu antag -16, SMARCA2 act 8.1*, SMARCA2 act conf 4 and VP16 Luc act 4.
`O=C(CCN1CCCCC1)NCC[C@H]1CC[C@@H](NS(=O)(=O)c2cccc(F)c2)[C@@H](CO)O1` gave esBAF inh -3.
Screening CN(C)c1ccc2c(c1)[C@H]1C[C@H](CC(=O)NCc3ccc(Oc4ccccc4)cc3)O[C@@H](CO)[C@H]1O2 returned esBAF inh 6.
For COc1ccc(NC(=O)N(C)C[C@@H]2Oc3cc(-c4cccc(C(=O)N(C)C)c4)ccc3S(=O)(=O)N([C@@H](C)CO)C[C@@H]2C)cc1 the results were esBAF inh 9.
`CC(C)CC(=O)Nc1ccnn1C1CCN(C(=O)c2ccc(Cl)cc2F)CC1` gave 697 NFkB inh 0, Jurkat NFkB inh 1, Gli-Sufu antag 22, SMARCA2 act -1 and esBAF inh 6.
`N#CCn1cnc2sc(-c3ccccc3)cc2c1=O` gave 697 NFkB inh -22, Jurkat NFkB inh -31, Gli-Sufu antag -34, SMARCA2 act 9.1*, SMARCA2 act conf 11* and VP16 Luc act 1.
For Cc1ccc(Nc2ccc(C(=O)O)cc2N)cc1 the results were 697 NFkB inh -58, Jurkat NFkB inh -7, Gli-Sufu antag -43, SMARCA2 act 9.4*, SMARCA2 act conf 1 and VP16 Luc act 9.5*.
`COc1ccc(C(C#N)N2N=C(c3ccccc3)CC2c2ccccc2)cc1OC` (configuration not stated) gave 697 NFkB inh -121, Jurkat NFkB inh -87, Gli-Sufu antag -20, SMARCA2 act 13*, SMARCA2 act conf 7 and VP16 Luc act 4.
`COc1nc(C)ccc1-c1noc(-c2cccnc2)n1` gave 697 NFkB inh -59, Jurkat NFkB inh -65, Gli-Sufu antag 25, SMARCA2 act 11*, esBAF inh inconclusive, SMARCA2 act conf 4 and VP16 Luc act 7.1*.
Cc1ccc(/C=C/C(=O)NC2CCCCCCC2)o1 was read as 697 NFkB inh -37, Jurkat NFkB inh -2, Gli-Sufu antag -7, SMARCA2 act 8.0*, SMARCA2 act conf 20* and VP16 Luc act 4.
COc1ccc(C(=O)Nc2ccnn2C2CCN(C(=O)c3cnsn3)CC2)cc1 was read as 697 NFkB inh 6, Jurkat NFkB inh -15, Gli-Sufu antag -7, SMARCA2 act 8.9*, esBAF inh 12, SMARCA2 act conf -1 and VP16 Luc act 0.
`CN(C)c1ccc(N=Nc2cccc3ccoc23)cc1` gave 697 NFkB inh -192, Jurkat NFkB inh -134, Gli-Sufu antag -91, SMARCA2 act 9.8*, esBAF inh inconclusive, SMARCA2 act conf 8 and VP16 Luc act 11*.
C[C@@H]1CN([C@@H](C)CO)C(=O)Cc2cc(NC(=O)NC3CCCCC3)ccc2O[C@H]1CN(C)S(C)(=O)=O was read as esBAF inh 2.
O=C(Nc1ccccc1F)N1CCc2ccccc2C1 was read as 697 NFkB inh -40, Jurkat NFkB inh -57, Gli-Sufu antag -125, SMARCA2 act 10*, esBAF inh 65*, SMARCA2 act conf 2 and VP16 Luc act 8.0*.
For Cc1cc(=O)[nH]c(N/N=C/c2sccc2C)n1 the results were 697 NFkB inh 8, Jurkat NFkB inh -18, Gli-Sufu antag -5, SMARCA2 act 5 and esBAF inh 10.
For CSCc1c(C(=O)Nc2ccc3c(c2)OCO3)oc2ccccc12 the results were 697 NFkB inh -12, Jurkat NFkB inh -5, Gli-Sufu antag 10, SMARCA2 act 2 and esBAF inh 31.
Screening CCc1ccc(OCC(=O)NC(C)(C)C)cc1 returned 697 NFkB inh 7, Jurkat NFkB inh -1, Gli-Sufu antag -5 and SMARCA2 act -1.
CCOc1ccc(-c2nc(-c3cccnc3)no2)cc1 was read as 697 NFkB inh -219, Jurkat NFkB inh -99, Gli-Sufu antag -116, SMARCA2 act 9.3*, esBAF inh -3, SMARCA2 act conf 3 and VP16 Luc act 13*.
Screening COc1ccc(C2=Nn3c(nnc3-c3cccnc3)SC2)cc1 returned Gli-Sufu antag 0, SMARCA2 act 9.7*, esBAF inh 12, SMARCA2 act conf 4 and VP16 Luc act 2.
COc1ccc(-c2cn3cccc(C)c3n2)cc1F was read as 697 NFkB inh -98, Jurkat NFkB inh -101, Gli-Sufu antag -81 and SMARCA2 act 7.
For O=C(O)c1ccc2c(c1)SC1=NS(=O)(=O)CCN12 the results were 697 NFkB inh 6, Jurkat NFkB inh 10, Gli-Sufu antag 2, SMARCA2 act -1 and esBAF inh 0.
Screening O=C(/C=C/c1ccco1)Nc1ccc(CN2CCOCC2)cc1 returned 697 NFkB inh -58, Jurkat NFkB inh -58, Gli-Sufu antag -40, SMARCA2 act 9.4*, esBAF inh 15, SMARCA2 act conf 9.2* and VP16 Luc act 11*.
Cc1ccc(C(=O)OCC(=O)Nc2ccccc2)cc1NC(=O)c1ccco1 was read as 697 NFkB inh 7, Jurkat NFkB inh -6, Gli-Sufu antag -5, SMARCA2 act -1 and esBAF inh -2.
For O=C(CN1CCOCC1)N[C@H]1CC[C@H](CCNC(=O)C2CCC2)O[C@H]1CO the results were esBAF inh 2.
Screening O=C(Cn1sc2ccccc2c1=O)NC12CC3CC(CC(C3)C1)C2 returned 697 NFkB inh -27, Jurkat NFkB inh -7, Gli-Sufu antag 1 and esBAF inh 30.
Screening C[C@H]1CN([C@@H](C)CO)C(=O)Cc2cc(NS(=O)(=O)c3ccc(Cl)cc3)ccc2O[C@@H]1CN(C)C(=O)NC1CCCCC1 returned esBAF inh 3.
Screening C[C@@H]1CN([C@@H](C)CO)C(=O)c2cc(C#CC3CCCC3)cnc2O[C@@H]1CN(C)Cc1ccncc1 returned esBAF inh -1.
